This passage reports viability decrease (inhibition) results from PubChem BioAssay.

Calls of active or inactive are those of the source.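 How the source made its calls: active means compounds that lower survival of DLD-1 colon cancer cells in the luminescence readout, no cutoff given; inactive means the rest.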

This experiment can be described thus: decreased DLD-1 cellular survival, CellTiter-Glo luminescent readout, NPC compound collection, primary HTS (AID 1117346). To be noted: DLD-1 viability, CellTiter-Glo luminescence; at 20 µM (top of the series).
Take `CCCCCCCC/C=C/C(=O)O`: the viability decrease (inhibition) was 45% (inactive).
The value for `O=C(OCC(COC(=O)c1cccnc1)(COC(=O)c1cccnc1)COC(=O)c1cccnc1)c1cccnc1` was -2.7% (inactive).
Consider `CCCCC(O)/C=C(C)/C=C/C=C/C(=O)N1CCCC1=O` (centres undefined), for which the viability decrease (inhibition) is -19.2% (inactive).
Next, `CCCCCCCC/C=C\CCCCCCCCN`: 106% (active).
Next, `C[N+](C)(CCOc1ccccc1)Cc1cccs1`: 1.8% (inactive).
The value for `CCCOc1ccc2c(c1)CC[C@@H]1[C@@H]2CC[C@]2(C)C(OC)CC[C@@H]12` (some centres undefined) was 40.8% (inactive); that for `NS(=O)(=O)c1ccc(Cl)c(S(N)(=O)=O)c1` was -7.1% (inactive); that for `COc1ccc2c(c1)c(CC(=O)OC/C=C(\C)CC/C=C(\C)CCC=C(C)C)c(C)n2C(=O)c1ccc(Cl)cc1` was -1.2% (inactive).
Consider `O=S(=O)(O)CC(S)CS` (centres undefined), for which the viability decrease (inhibition) is -6.6% (inactive).
The value for `Cc1ccc2ccc(Cl)cc2n1` was -3.7% (inactive); that for `NC(=O)NS(=O)(=O)c1ccc(Cl)cc1` was -2.8% (inactive); that for `COc1cccc(CCc2ccccc2OCC(CN(C)C)OC(=O)CCC(=O)O)c1` (centres undefined) was 21.8% (inactive).
Next, `Cc1cc(O)c(Cl)c(C)c1Cl`: -12.3% (inactive); `COc1cccc2c1C(=O)c1c(O)c3c(c(O)c1C2=O)C[C@@](O)(C(=O)CO)C[C@@H]3O[C@H]1C[C@H](N)[C@H](O[C@@H]2CCCCO2)[C@H](C)O1`: 76% (active).
Turning to `CCCCCCCCCC(=O)O`, the viability decrease (inhibition) is 4.9% (inactive).
The value for `O=C(CCN1CCC(c2ccccc2)C1)c1ccc2c(c1)OCCO2` (centres undefined) was 101% (active).
`CNC(=O)c1cnn(-c2nc(N)c3ncn([C@@H]4O[C@H](CO)[C@@H](O)[C@H]4O)c3n2)c1`: the viability decrease (inhibition) was -13.2% (inactive).
The value for `O=C(O)Cc1cn(-c2ccccc2)nc1-c1ccc(Cl)cc1` was 7.8% (inactive); that for `CC1(S(=O)(=O)O)CC(=O)c2ccccc2C1=O` (centres undefined) was 102% (active); that for `OCCCc1ccccc1` was 7.85% (inactive).
The value for `NC(N)=NN=C(/C=C/c1ccc([N+](=O)[O-])o1)/C=C/c1ccc([N+](=O)[O-])o1` was 96% (active).
As to `O=C1c2ccccc2CCc2ccccc21`, the viability decrease (inhibition) was 9.1% (inactive).
Next, `Oc1ccccc1`: 0.9% (inactive).
Next, `CCOC(=O)c1ccc(NC(=O)CN2CCCCC2)cc1`: 5.8% (inactive); `COc1ccccc1OC(=O)Oc1ccccc1OC`: 14.4% (inactive); `CC1(C)CO[C@@H](CC(=O)O)CN1`: -1% (inactive).
The value for `CCCCN=C(N)N=C(N)N` was -0.2% (inactive); that for `O=C(O)CCC(=O)C(=O)O` was -7.5% (inactive).
In the case of `Cc1ccc(CCn2c3c(c4cc(Cl)ccc42)CN(C)CC3)cn1`, the viability decrease (inhibition) was 11.5% (inactive).
Next, `C[C@@H](N)C(=O)O`: 20.8% (inactive); `CCc1nnc(NS(=O)(=O)c2ccc(N)cc2)s1`: -18.9% (inactive); `NS(=O)(=O)c1cc(-c2nn[nH]n2)c(NCc2cccs2)cc1Cl`: -10.7% (inactive).
The value for `O=C(O)CNC(=O)CNC(=O)CNC(=O)CSC(=O)c1ccccc1` was 14.5% (inactive); that for `CCCCCCCCCCCCCCCCCCN(C)C` was -0.1% (inactive); that for `Oc1cccc(-c2c3nc(c(-c4cccc(O)c4)c4ccc([nH]4)c(-c4cccc(O)c4)c4nc(c(-c5cccc(O)c5)c5ccc2[nH]5)CC4)C=C3)c1` was 95.7% (active).
Next, `C=CCNc1nc(NCC=C)nc(N2CCN(C(c3ccc(F)cc3)c3ccc(F)cc3)CC2)n1`: 49.4% (inactive); `O=C(CCN1CCN(CCO)CC1)N1c2ccccc2Sc2ccc(C(F)(F)F)cc21`: 58.8% (active).
For the molecule `COc1ccc(OC(=O)N(CC(=O)O)Cc2ccc(OCCc3nc(-c4ccccc4)oc3C)cc2)cc1`, the viability decrease (inhibition) was 91.5% (active).
Next, `Oc1ccc(CCNCCCCCCNCCc2ccccc2)cc1O`: 101% (active).
